Results on 27 compounds are retold here after PubChem BioAssay (NCATS).

In assay [1] the target is Cellular tumor antigen p53 (Homo sapiens) (UniProt P04637). Kind of assay: Primary qHTS for small molecule compounds that upregulate eGFP-tagged delta133p53alpha (in N-terminal) cells. (AID 2060322). Further: nearly all actives have a fitted effect of over 75% in size. Further: potency means the concentration at half of the fitted maximal effect.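 On activation: cells pre-induced with doxycycline then dosed without doxycycline; series mostly up to about 56 µM; 0% = DMSO vehicle and 100% = reference activator.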 As to conditions: NCI-H358 eGFP-delta133p53alpha fluorescence, 24 h; activation: active compounds read high. The method in brief: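 NCI-H358 cells pre-induced 24 h with 10 ng/ml doxycycline for eGFP-delta133p53alpha, plated dox-free and exposed 24 h at 37C to titrated compounds. Fixed, Hoechst-stained; gated GFP peak intensity by laser scanning cytometry, normalized to DMSO (0%) and 57.5 uM 5-azacytidine (100%).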
Sequence of Cellular tumor antigen p53 (Homo sapiens) (P04637 whole entry, looked up): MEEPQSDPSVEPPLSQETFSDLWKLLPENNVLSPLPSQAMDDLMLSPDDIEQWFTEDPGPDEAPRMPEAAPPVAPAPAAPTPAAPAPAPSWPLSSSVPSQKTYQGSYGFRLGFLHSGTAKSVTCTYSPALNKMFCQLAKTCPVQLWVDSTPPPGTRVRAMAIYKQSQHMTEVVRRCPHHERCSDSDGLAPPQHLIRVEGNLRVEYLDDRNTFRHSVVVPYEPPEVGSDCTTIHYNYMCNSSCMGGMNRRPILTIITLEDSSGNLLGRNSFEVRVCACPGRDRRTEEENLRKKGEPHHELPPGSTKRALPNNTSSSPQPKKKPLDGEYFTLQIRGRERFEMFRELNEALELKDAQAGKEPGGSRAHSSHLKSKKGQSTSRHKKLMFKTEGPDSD

The target in assay [2] is Aldehyde dehydrogenase, mitochondrial (Homo sapiens) (UniProt P05091). Kind of assay: qHTS for Inhibitors of the Aldehyde Dehydrogenase Family (ALDH2) Primary screen (AID 2061308).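 Further: plate controls were vehicle for no effect and reference inhibitor for full effect; nearly all actives have a fitted effect of over 55% in size.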
The target in assay [3] is Retinaldehyde dehydrogenase 3 (Homo sapiens) (UniProt P47895). Kind of assay: qHTS for Inhibitors of the Aldehyde Dehydrogenase Family (ALDH1A3) Primary screen (AID 2061315).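 Further: plate controls were DMSO vehicle for no effect and reference inhibitor for full effect.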 A general note: Quantitative high-throughput screening tests each substance at several concentrations.

The structures appear in SMILES notation. Several values for one entry are separate records, joined by “and”; a condition that tells them apart may be missing. Equal values may be shown once. Inconclusive results are not listed. A number with no mark means an inactive call. Activity calls are given as the source filed them. The call rests on the fitted dose curve; in most records, active means well fitted curve in the direction sought with a large enough effect; inconclusive means small, poorly fitted or top-dose-only effect, or another doubt; inactive means no such curve, though single readings can be large; an effect the other way counts as inactive or inconclusive.

Turning to `CC(=O)c1ccc(OCC(=O)N2CCCCC2)cc1`, in assay [1], the activation is -3%. Besides, the Potency entry in assay [2] and in assay [3] was “inactive” in each case.

As to `COC(=O)C1(C)c2[nH]c3ccccc3c2CCN1C(=O)CCl` (stereo unspecified), the Potency in assay [1] was 30.1 µM (active). For the same compound, the Potency result in assay [2] and in assay [3] was “inactive” each time.

Regarding `CC1=CC(=O)CC(C)(CO)C1(O)/C=C/C(C)O[C@@H]1O[C@H](CO)[C@@H](O)[C@H](O)[C@H]1O` (stereo partly specified), the activation in assay [1] is -9.82%. Besides, the Potency result in assay [2] and in assay [3] was “inactive” in each case.

On to `CC(C)CCNC(=O)[C@H](CC(C)C)NC(=O)[C@H]1O[C@@H]1C(=O)O`, for which the activation in assay [1] was -9%. Besides, the Potency entry in assay [2] and in assay [3] was “inactive” each time.

Regarding `COC1C2=C(COC2=O)C2(C)CCCC(C)(CO)C2C1OC(=O)c1ccccc1` (stereo unspecified), in assay [1], the activation was -16%. The Potency result in assay [2] and in assay [3] was “inactive” throughout.

In the case of `COC(=O)C1=COC(O[C@@H]2O[C@H](CO)[C@@H](O)[C@H](O)[C@H]2O)[C@H]2[C@@H]1[C@H](OC(=O)CCc1ccc(O)cc1)C[C@]2(C)O` (stereo partly specified), in assay [1], the activation is 21.4%. The Potency entry in assay [2] and in assay [3] was “inactive” throughout.

Turning to `COC(=O)C1=COC(O[C@@H]2O[C@H](CO)[C@@H](O)[C@H](O)[C@H]2O)[C@@H]2[C@@](C)(O)[C@@H](OC(=O)/C=C/c3ccccc3)C[C@]12O` (stereo partly specified), the activation in assay [1] is 15.2%. Moreover, the Potency result in assay [2] and in assay [3] was “inactive” throughout.

`CC(C)(O[C@@H]1O[C@H](CO)[C@@H](O)[C@H](O)[C@H]1O)C(OC(=O)/C=C\c1ccc(O)cc1)C(=O)OCc1ccc(O[C@@H]2O[C@H](CO)[C@@H](O)[C@H](O)[C@H]2O)cc1` (stereo partly specified): in assay [1], the activation is -8.4%. In addition, the Potency result in assay [2] and in assay [3] was “inactive” in each case.

As for `COC(O)(CC(C)C)C1Oc2cc(C)[nH]c(=O)c2O1` (stereo unspecified), the activation in assay [1] is -26.7%. Besides, the Potency result in assay [2] and in assay [3] was “inactive” each time.

`COc1ccc(C(=O)Nc2ncc(-c3ccc(C(=O)O)cc3)s2)cc1`: the Potency in assay [1] was 10.7 µM (active). Moreover, the Potency result in assay [2] and in assay [3] was “inactive” each time.

For `CC(C)=CC[C@H]1O[C@]2(O)C([C@H]3CCC4[C@@]5(C)CC[C@H](O[C@@H]6O[C@H](CO)[C@H](O)[C@H](O[C@@H]7O[C@H](CO)[C@@H](O)[C@H](O)[C@H]7O)[C@H]6O[C@@H]6O[C@@H](C)[C@H](O)[C@@H](O)[C@H]6O)C(C)(C)C5CC[C@@]4(C)[C@]3(C)[C@H]2O)[C@@]1(C)O` (stereo partly specified), the activation in assay [1] was 17.6%. The Potency entry in assay [2] and in assay [3] was “inactive” each time.

With `CCC(C)C(=O)O[C@@H]1[C@@H](O)[C@@H](O[C@H]2O[C@H](CO)[C@@H](O)[C@H](O)[C@H]2O)O[C@H](CO)[C@H]1O` (stereo partly specified), the activation in assay [1] was -2.29%. Besides, the Potency entry in assay [2] and in assay [3] was “inactive” in each case.

`CC1C(O)C(O)C2C(C(=O)OCCc3ccc(O)cc3)=COC(O[C@@H]3O[C@H](CO)[C@@H](O)[C@H](O)[C@H]3O)C12` (stereo partly specified): the activation in assay [1] is 11.5%. The Potency entry in assay [2] and in assay [3] was “inactive” in each case.

Take `C/C=C(\C)C(=O)OC1C2(O)CC3=C4CC(=O)OC(c5ccoc5)C4(C)CCC3C(C)(C2=O)C(C(OC(C)=O)C(=O)OC)C1(C)C` (stereo unspecified): the activation in assay [1] is -7.63%. Further, the Potency result in assay [2] and in assay [3] was “inactive” in each case.

For the compound `N#Cc1cc(CN2CCC(Nc3ncnc4sc(Cl)cc34)CC2)ccc1F`, the activation in assay [1] is 5%. The Potency entry in assay [2] and in assay [3] was “inactive” in each case.

Consider `CCOc1cc(CNC2CCCC2)cc(Cl)c1OCc1ccc(Cl)cc1`, for which the Potency in assay [1] was 21.3 µM (active). The Potency entry in assay [2] and in assay [3] was “inactive” each time.

Turning to `N[C@H]1CN(c2c(F)cc3c(=O)c(C(=O)O)cn(C4C[C@@H]4F)c3c2Cl)CC12CC2` (stereo partly specified), the activation in assay [1] was -26%. The Potency result in assay [2] and in assay [3] was “inactive” in each case.

For `COc1c(C)c(OCC(O)C(C)(C)O)cc2c1CNC2=O` (stereo unspecified), the activation in assay [1] is -1.79%. Besides, the Potency result in assay [2] and in assay [3] was “inactive” in each case.

`Cc1ccc2c(n1)Oc1ccc(C(C)C(=O)OCC(=O)N(C)C)cc1C2` (stereo unspecified): the activation in assay [1] was -12.6% and -10.9%. Moreover, the Potency entry in assay [2] and in assay [3] was “inactive” throughout.

Regarding `C[C@H]1CC[C@H]2[C@@H](C=C[C@@](C)(O)[C@]2(C)C(=O)CCO)C1`, the activation in assay [1] was -9.16%. The Potency result in assay [2] and in assay [3] was “inactive” in each case.

Regarding `CC(C)(C)NS(=O)(=O)c1ccc(-c2ccc3[nH]nc(N)c3c2)cc1`, the activation in assay [1] was 0%. The Potency entry in assay [2] and in assay [3] was “inactive” in each case.

With `CC(C)CC(=O)OC[C@H]1O[C@@](COC(=O)CC(C)C)(O[C@H]2O[C@H](CO)[C@@H](O)[C@H](O)[C@H]2O)[C@@H](OC(=O)CC(C)C)[C@@H]1OC(=O)CC(C)C`, the activation in assay [1] was -0.763%. Moreover, the Potency result in assay [2] and in assay [3] was “inactive” each time.

Take `CNC(C)C(=O)NC(C(=O)N1CCCC1C(=O)Nc1cccc2ncccc12)C(C)C` (stereo unspecified): in assay [1], the activation was -21%. Also, the Potency entry in assay [2] and in assay [3] was “inactive” in each case.

As to `C=C1CC[C@@]2(OC1)O[C@H]1CC3C4CC=C5C[C@@H](O[C@@H]6O[C@@H](C)[C@H](O)[C@@H](O)[C@H]6O)C[C@@H](O[C@@H]6O[C@H](C)[C@H](O)[C@H](O)[C@H]6O[C@@H]6O[C@@H](C)[C@H](O)[C@@H](O)[C@H]6O)[C@]5(C)C4CC[C@]3(C)[C@H]1[C@@H]2C` (stereo partly specified), in assay [1], the activation was -4.58%. Besides, the Potency entry in assay [2] and in assay [3] was “inactive” each time.

Turning to `O=C(O)c1ccc(O)c2ncc(N3CCCN(CCc4cccc5ccccc45)CC3)cc12`, in assay [1], the activation was 21.2%. Moreover, the Potency entry in assay [2] and in assay [3] was “inactive” each time.

Take `O=C1Nc2ccc(O)cc2O[C@H]1O[C@@H]1O[C@H](CO)[C@@H](O)[C@H](O)[C@H]1O`: in assay [1], the activation is -16.8%. Also, the Potency result in assay [2] and in assay [3] was “inactive” each time.

As for `C/C(=C\CO[C@@H]1O[C@H](CO[C@H]2OC[C@](O)(CO)[C@H]2O)[C@@H](O)[C@H](O)[C@H]1O)C(C)(C)O`, the activation in assay [1] is -5.34%. The Potency entry in assay [2] and in assay [3] was “inactive” each time.
